Test results as given in PubChem BioAssay (Tox21).
Where “and” joins values, the source holds several entries; their conditions need not be identical. Identical values can stand only once. Results filed as inconclusive are left out. More than one record can exist for a structure, and the calls need not agree. Calls of active or inactive are those of the source. Unless noted, the call rests on the fitted dose curve; in most records, active means well fitted curve in the direction sought with a large enough effect in the repeat runs; inconclusive means weak or mixed curves; inactive means no such curve, though single readings can be large; an effect the other way counts as inactive or inconclusive.

Columns and labels:
[1] = qHTS assay to identify small molecule antagonists of the sonic hedgehog signaling (Shh) pathway (AID 1259369; calls by dose curve; further: nearly all actives have a fitted effect of over 45% in size; further: potency means the concentration at half of the fitted maximal effect)
In short: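 Screening used 3T3Gli1-Luc cells at 2,000 per well, compounds delivered in DMSO, and conditioned medium as agonist stimulus; plates incubated 24hr at 37 C and 5% CO2 before a 30min luciferase step.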

[2] = qHTS assay to identify small molecule agonists of the androgen receptor (AR) signaling pathway in the presence of an antagonist - cell viability counter screen (AID 1259379);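 further: MDA-kb2 human breast cancer cells carrying an MMTV luciferase reporter; series mostly up to about 92 µM; nearly all actives have a fitted effect of over 25% in size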
In short: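 In MDA-kb2 cells (human breast carcinoma, MMTV-luciferase), compounds at 15 concentrations plus 3.0uM nilutamide; 16 hr, 37C, 0% CO2; CellTiter-Fluor fluorescence read for viability.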

[3] = biological target: Estrogen receptor (Homo sapiens) (UniProt P03372); test: qHTS assay to identify small molecule agonists of the estrogen receptor alpha (ER-alpha) signaling pathway in the presence of an antagonist (AID 1259383; calls by dose curve; further: top concentration of the series differs between compounds; nearly all actives have a fitted effect of over 15% in size)
Sequence of Estrogen receptor (Homo sapiens) (P03372 whole entry, looked up): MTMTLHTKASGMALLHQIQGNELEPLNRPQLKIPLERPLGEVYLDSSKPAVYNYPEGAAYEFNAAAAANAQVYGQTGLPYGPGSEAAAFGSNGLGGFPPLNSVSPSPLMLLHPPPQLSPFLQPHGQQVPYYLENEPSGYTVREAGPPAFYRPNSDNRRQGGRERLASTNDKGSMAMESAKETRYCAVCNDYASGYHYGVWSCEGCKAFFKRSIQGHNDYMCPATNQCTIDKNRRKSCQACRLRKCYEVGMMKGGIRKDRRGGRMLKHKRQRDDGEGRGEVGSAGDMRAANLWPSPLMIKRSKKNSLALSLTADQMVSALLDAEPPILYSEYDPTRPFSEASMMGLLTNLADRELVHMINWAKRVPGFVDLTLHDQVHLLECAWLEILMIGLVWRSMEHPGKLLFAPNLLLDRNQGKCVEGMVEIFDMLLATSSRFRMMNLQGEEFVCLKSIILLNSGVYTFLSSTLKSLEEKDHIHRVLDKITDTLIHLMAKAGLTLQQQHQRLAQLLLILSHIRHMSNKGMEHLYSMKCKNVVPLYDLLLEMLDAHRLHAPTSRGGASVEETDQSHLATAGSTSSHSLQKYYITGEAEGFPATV
In short: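 In VM7Luc4E2 cells, 4,000 per well, compounds at 15 concentrations were co-incubated 22hr at 37C with 10.0nM final ICI-182,780. Luminescence from the stably transfected 4×ERE-luciferase reporter was recorded 30min after ONE-Glo addition.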

[4] = qHTS assay to identify small molecule agonists or antagonists of the thyroid stimulating hormone receptor (TSHR) signaling pathway - wild type cell line counter screen (AID 1259384; calls by dose curve)
In short: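 Counter screen in untransfected Hek293: compounds (15-point titration, triplicate) plus phosphodiesterase inhibitor Ro20-1724 added after 18 h plating; 30 min RT. Intracellular cAMP via competitive d2/cryptate immunoassay, 1 h incubation.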

[5] = biological target: Thyrotropin receptor (Homo sapiens) (UniProt P16473); test: qHTS assay to identify small molecule antagonists of the thyroid stimulating hormone receptor (TSHR) signaling pathway (AID 1259385; calls by dose curve; further: nearly all actives have a fitted effect of over 20% in size)
Sequence of Thyrotropin receptor (Homo sapiens) (P16473 whole entry, looked up): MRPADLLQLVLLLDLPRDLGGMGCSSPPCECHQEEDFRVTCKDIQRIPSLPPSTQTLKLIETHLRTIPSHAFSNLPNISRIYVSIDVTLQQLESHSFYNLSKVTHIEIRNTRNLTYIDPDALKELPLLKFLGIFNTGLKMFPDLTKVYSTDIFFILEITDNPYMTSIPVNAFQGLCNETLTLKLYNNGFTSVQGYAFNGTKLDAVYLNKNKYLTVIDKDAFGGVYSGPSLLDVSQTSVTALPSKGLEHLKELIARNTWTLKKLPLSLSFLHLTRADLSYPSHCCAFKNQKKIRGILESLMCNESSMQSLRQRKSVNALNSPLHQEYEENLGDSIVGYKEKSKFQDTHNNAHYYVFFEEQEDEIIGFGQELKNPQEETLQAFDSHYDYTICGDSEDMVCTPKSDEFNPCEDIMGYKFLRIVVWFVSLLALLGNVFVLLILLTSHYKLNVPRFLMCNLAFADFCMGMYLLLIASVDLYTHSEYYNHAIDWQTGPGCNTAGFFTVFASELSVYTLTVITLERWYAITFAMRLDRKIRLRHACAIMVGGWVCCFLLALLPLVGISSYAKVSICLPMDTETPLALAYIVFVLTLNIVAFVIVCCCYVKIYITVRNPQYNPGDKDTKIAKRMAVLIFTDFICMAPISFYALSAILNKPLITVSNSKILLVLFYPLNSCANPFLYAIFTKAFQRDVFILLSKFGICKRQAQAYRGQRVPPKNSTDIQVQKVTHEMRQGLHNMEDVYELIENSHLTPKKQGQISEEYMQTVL
In short: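 Antagonist mode: compound-treated TSHR-expressing HEK293 cells were stimulated with 1.5 ng/mL TSH (final) in presence of Ro20-1724 for 30 min at RT. HTRF cAMP detection after 1 h; each compound tested at 15 concentrations, triplicate.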

[6] = qHTS assay to identify small molecule agonists of the estrogen receptor alpha (ER-alpha) signaling pathway in the presence of an antagonist - cell viability counter screen (AID 1259386);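 further: cells exposed to compounds for 22 h at 37 °C before the viability read; nearly all actives have a fitted effect of over 30% in size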; further: potency means the concentration at half of the fitted maximal effect
In short: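 Fluorescent CellTiter-Fluor viability signal from VM7Luc4E2 cells, with the reagent added during the final hour of a 22hr compound exposure at 37C in the presence of 10.0nM ICI-182,780.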

[7] = qHTS assay to identify small molecule antagonists of the TGF-beta/Smad signaling pathway - cell viability counter screen (AID 1346824); further: nearly all actives have a fitted effect of over 50% in size; further: potency means the concentration at half of the fitted maximal effect
In short: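 Cytotoxicity counter-screen run in the same wells as the beta-lactamase Smad reporter read: CellTiter-Glo luminescence after 30 min at room temperature. HEK 293T SBE-bla cells had 5 hr compound exposure at 37 C with TGF-beta1 (0.25 ng/mL stock).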

[8] = qHTS assay to identify small molecule agonists of the TGF-beta/Smad signaling pathway - cell viability counter screen (AID 1346829); further: nearly all actives have a fitted effect of over 45% in size; further: potency means the concentration at half of the fitted maximal effect
In short: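 Tox21 qHTS format: SBE-bla HEK 293T cells treated with DMSO-dissolved compounds for 5 hr; CellTiter-Glo luminescence after 30 min at room temperature.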

[9] = qHTS assay to identify small molecule agonists of the TGF-beta/Smad signaling pathway (AID 1346859; active means well fitted activation curve with a large enough effect in the signal ratio in the repeat runs, not every such curve was filed as active; the % refers to the signal ratio; further: series mostly up to about 77 µM)
In short: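 Dual-wavelength fluorescence (460/530 nm emission) quantified beta-lactamase expression under the Smad binding element in HEK 293T cells following 5 hr compound treatment at 37 C.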

[10] = biological target: Thyrotropin-releasing hormone receptor (Homo sapiens) (UniProt P34981); test: qHTS assay to identify small molecule antagonists of the thyrotropin-releasing hormone receptor (TRHR) signaling pathway (AID 1346877; active means well fitted inhibition curve with a large enough effect in the repeat runs, not every such curve was filed as active; further: series mostly up to about 51 µM)
Sequence of Thyrotropin-releasing hormone receptor (Homo sapiens) (P34981 whole entry, looked up): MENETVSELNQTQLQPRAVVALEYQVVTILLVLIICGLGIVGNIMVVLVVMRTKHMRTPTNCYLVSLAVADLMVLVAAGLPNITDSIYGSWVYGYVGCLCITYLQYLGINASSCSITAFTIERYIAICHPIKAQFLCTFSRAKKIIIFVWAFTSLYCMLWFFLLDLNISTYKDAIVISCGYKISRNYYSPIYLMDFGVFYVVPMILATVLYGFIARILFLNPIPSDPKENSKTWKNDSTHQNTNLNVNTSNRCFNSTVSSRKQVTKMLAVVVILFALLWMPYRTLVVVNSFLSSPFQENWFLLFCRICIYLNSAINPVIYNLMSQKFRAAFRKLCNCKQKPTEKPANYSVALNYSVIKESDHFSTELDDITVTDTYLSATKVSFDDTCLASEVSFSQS
In short: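 In this cell-based calcium flux format, HEK293 cells expressing TRHR received test compound for 5 min before the agonist TRH (1 nM final). Dye loading lasted 2 h at 37 °C.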

[11] = biological target: Thyrotropin-releasing hormone receptor (Homo sapiens) (UniProt P34981); test: qHTS assay to identify small molecule agonists of the thyrotropin-releasing hormone receptor (TRHR) signaling pathway (AID 1346891; calls by dose curve; further: potency means the concentration at half of the fitted maximal effect; on activation: series mostly up to about 58 µM)
In short: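 Kinetic fluorescence (3 min, 1 s intervals) reported intracellular calcium after compound transfer onto TRHR-Hek293 cells pre-loaded with dye for 2 h at 37 °C.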

[12] = qHTS assay to identify small molecule agonists of the estrogen receptor beta (ER-beta) signaling pathway - cell viability counter screen (AID 1259380); further: nearly all actives have a fitted effect of over 30% in size; further: potency means the concentration at half of the fitted maximal effect
In short: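 Viability of ER-beta-UAS-bla HEK293T cells was determined by CellTiter-Glo luminescence following 16 hr treatment with test compounds at 37C.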

[13] = qHTS assay to identify small molecule antagonists of the estrogen receptor beta (ER-beta) signaling pathway - cell viability counter screen (AID 1259382); further: nearly all actives have a fitted effect of over 55% in size; further: potency means the concentration at half of the fitted maximal effect
In short: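 Tox21 10K library tested in qHTS format on ER-beta-bla HEK293T cells stimulated with 1nM E2; 16 hr treatment at 37C. Same-well CellTiter-Glo luminescence served as the cell viability measure.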

[14] = biological target: Progesterone receptor (Homo sapiens) (UniProt P06401); test: qHTS assay to identify small molecule agonists of the progesterone receptor (PR) signaling pathway (AID 1346784; calls by dose curve; further: nearly all actives have a fitted effect of over 30% in size)
Sequence of Progesterone receptor (Homo sapiens) (P06401 whole entry, looked up): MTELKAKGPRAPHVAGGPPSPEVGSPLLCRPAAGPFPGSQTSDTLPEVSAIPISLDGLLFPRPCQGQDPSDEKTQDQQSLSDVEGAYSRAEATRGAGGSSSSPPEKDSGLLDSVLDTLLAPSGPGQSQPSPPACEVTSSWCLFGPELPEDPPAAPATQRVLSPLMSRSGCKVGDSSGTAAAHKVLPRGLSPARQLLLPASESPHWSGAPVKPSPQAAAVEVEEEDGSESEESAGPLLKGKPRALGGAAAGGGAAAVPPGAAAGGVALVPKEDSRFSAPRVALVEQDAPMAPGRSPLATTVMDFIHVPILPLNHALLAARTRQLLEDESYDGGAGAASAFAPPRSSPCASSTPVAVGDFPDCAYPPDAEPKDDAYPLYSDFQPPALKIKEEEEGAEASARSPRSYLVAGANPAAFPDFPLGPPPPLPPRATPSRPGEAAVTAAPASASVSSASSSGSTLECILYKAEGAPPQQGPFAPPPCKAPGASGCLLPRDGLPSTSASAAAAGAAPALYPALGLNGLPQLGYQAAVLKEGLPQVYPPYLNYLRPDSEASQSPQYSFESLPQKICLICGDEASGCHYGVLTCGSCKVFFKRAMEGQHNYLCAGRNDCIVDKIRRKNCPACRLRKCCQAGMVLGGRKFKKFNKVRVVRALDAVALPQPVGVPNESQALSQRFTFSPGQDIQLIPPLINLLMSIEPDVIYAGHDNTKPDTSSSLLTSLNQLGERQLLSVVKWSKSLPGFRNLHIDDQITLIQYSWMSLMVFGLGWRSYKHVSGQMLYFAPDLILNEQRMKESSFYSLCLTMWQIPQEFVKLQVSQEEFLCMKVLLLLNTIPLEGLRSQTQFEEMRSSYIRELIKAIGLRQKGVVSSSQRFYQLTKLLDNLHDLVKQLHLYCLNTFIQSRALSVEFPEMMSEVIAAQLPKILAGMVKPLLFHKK
In short: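 The screen uses PR-UAS-bla HEK 293T cells in charcoal-stripped serum (2%). Compounds are applied for 16 hr at 37C after a 6 hr pre-incubation, and reporter activity is detected with a FRET beta-lactamase substrate after 2 hr at room temperature.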

[15] = biological target: Progesterone receptor (Homo sapiens) (UniProt P06401); test: qHTS assay to identify small molecule antagonists of the progesterone receptor (PR) signaling pathway (AID 1346795; active means well fitted inhibition curve with a large enough effect in the signal ratio in the repeat runs, not every such curve was filed as active; the % refers to the signal ratio; further: potency means the concentration at half of the fitted maximal effect)
In short: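 After 6 hr plating at 37C in 2% stripped-serum medium, PR-UAS-bla HEK293T cells got compounds, then 1 nM R5020. Sixteen hours later, LiveBLAzer substrate was applied for 2 hr at room temperature and fluorescence was recorded.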

[16] = qHTS assay to identify small molecule antagonists of the progesterone receptor (PR) signaling pathway - cell viability counter screen (AID 1346798); further: nearly all actives have a fitted effect of over 50% in size; further: potency means the concentration at half of the fitted maximal effect
In short: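 Viability was determined by ATP-based luminescence (CellTiter-Glo) in PR-UAS-bla HEK293T cells cultured in 2% charcoal-stripped serum and incubated 16 hr with compounds under R5020 stimulation.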

[17] = qHTS assay to identify small molecule agonists of the progesterone receptor (PR) signaling pathway - cell viability counter screen (AID 1346799; calls by dose curve; further: nearly all actives have a fitted effect of over 45% in size; further: potency means the concentration at half of the fitted maximal effect)
In short: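 Viability was scored by ATP luminescence (CellTiter-Glo, 30 min, room temperature) in the same wells used for the reporter readout, after 16 hr compound exposure of PR-UAS-bla HEK293T cells.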

[18] = biological target: Androgen receptor (Homo sapiens) (UniProt P10275); test: qHTS assay to identify small molecule agonists of the androgen receptor (AR) signaling pathway in the presence of an antagonist (AID 1259381; calls by dose curve; further: nearly all actives have a fitted effect of over 15% in size; further: potency means the concentration at half of the fitted maximal effect)
Sequence of Androgen receptor (Homo sapiens) (P10275 whole entry, looked up): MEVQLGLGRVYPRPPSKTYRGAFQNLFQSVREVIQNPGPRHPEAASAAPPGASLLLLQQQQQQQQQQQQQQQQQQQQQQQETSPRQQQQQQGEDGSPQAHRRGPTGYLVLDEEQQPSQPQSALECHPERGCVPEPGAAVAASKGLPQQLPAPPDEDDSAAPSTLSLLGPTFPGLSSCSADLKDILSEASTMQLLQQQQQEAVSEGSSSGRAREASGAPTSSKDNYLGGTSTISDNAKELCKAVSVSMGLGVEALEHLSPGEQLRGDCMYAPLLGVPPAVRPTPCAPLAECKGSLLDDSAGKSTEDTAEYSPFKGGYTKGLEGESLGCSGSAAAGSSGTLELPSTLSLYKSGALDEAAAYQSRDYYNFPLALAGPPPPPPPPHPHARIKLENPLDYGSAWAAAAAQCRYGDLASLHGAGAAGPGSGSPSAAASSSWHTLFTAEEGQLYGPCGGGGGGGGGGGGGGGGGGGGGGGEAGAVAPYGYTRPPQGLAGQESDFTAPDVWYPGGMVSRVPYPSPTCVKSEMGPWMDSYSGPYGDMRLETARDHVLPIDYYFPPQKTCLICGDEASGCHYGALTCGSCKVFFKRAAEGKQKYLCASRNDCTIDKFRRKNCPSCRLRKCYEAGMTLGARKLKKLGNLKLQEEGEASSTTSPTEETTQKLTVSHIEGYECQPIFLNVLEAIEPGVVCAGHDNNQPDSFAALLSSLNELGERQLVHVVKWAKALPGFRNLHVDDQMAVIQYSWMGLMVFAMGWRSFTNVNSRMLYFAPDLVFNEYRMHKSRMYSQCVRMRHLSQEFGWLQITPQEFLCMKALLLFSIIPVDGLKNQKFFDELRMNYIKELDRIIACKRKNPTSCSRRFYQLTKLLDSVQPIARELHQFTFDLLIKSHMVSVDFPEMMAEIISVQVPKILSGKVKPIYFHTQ
In short: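 Here, 15-concentration compound series were pin-transferred onto MDA-kb2 MMTV-luciferase cells already dosed with nilutamide (3.0uM final). After 16hr at 37C, ONE-Glo was added and luminescence read 30min later at room temperature.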

[19] = biological target: Estrogen receptor beta (Homo sapiens) (UniProt Q92731); test: qHTS assay to identify small molecule agonists of the estrogen receptor beta (ER-beta) signaling pathway (AID 1259377; active means well fitted activation curve with a large enough effect in the signal ratio in the repeat runs, not every such curve was filed as active; the % refers to the signal ratio)
Sequence of Estrogen receptor beta (Homo sapiens) (Q92731 whole entry, looked up): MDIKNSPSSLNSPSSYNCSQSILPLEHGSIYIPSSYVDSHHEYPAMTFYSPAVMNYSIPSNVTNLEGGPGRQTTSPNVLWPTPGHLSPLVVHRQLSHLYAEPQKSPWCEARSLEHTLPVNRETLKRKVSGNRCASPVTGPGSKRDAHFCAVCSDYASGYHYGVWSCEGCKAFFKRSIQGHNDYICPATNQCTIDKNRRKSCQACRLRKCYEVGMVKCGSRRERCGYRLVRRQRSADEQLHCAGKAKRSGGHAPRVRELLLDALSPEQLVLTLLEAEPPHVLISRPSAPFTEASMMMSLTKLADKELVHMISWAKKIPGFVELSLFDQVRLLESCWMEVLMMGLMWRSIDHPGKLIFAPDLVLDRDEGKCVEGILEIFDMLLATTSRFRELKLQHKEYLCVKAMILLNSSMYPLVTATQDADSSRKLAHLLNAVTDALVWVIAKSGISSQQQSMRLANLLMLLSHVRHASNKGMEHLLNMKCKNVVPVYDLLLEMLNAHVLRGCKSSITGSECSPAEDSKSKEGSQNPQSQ
In short: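 Measured by fluorescence intensity from a B/G FRET beta-lactamase substrate (2 h, room temperature) in ER-beta-UAS-bla HEK293T cells treated with DMSO-dissolved compounds for 16 hr at 37C and 5% CO2.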

[20] = biological target: Estrogen receptor beta (Homo sapiens) (UniProt Q92731); test: qHTS assay to identify small molecule antagonists of the estrogen receptor beta (ER-beta) signaling pathway (AID 1259378; active means well fitted inhibition curve with a large enough effect in the signal ratio in the repeat runs, not every such curve was filed as active; the % refers to the signal ratio)
In short: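 Antagonist mode: compounds added to beta-lactamase reporter HEK293T ER-beta-UAS cells stimulated with E2 (1nM final), 16 hr at 37C. LiveBLAzer B/G FRET substrate, 2 hours room temperature, fluorescence read-out.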

Measured: Potency

Oc1cccc(Cl)c1Cl
inactive: [1] | [2] | [3] | [4] | [5] | [6] | [7] | [8] | [9] | [10] | [11]

CCCN
inactive: [1] | [12] | [13] | [5] | [6] | [14] | [15] | [16] | [17] | [7] | [9]

O=c1[nH]c(Cl)c(Cl)cc1Cl
inactive: [1] | [18] | [4] | [5] | [6] | [15] | [7] | [8] | [10] | [11]

CC(=O)[O-].CC(=O)[O-].[Co+2]
inactive: [1] | [12] | [13] | [14] | [7] | [8] | [9]

[Cl][Hg][c]1ccccc1
active: [1] 24.3 nM | [12] 3.44 µM | [13] 3.06 µM | [6] 17.2 µM | [16] 3.06 µM | [17] 3.06 µM | [7] 19.5 µM | [8] 17.4 µM
inactive: [18] | [3]

COC(=O)C(C)N(C(=O)c1ccco1)c1c(C)cccc1C (stereo not drawn)
not listed: [1] | [10] | [11] | [15] | [16] | [17] | [18]
inactive: all other assays above

O=C1C2(Cl)C3(Cl)C4(Cl)C(Cl)(Cl)C5(Cl)C3(Cl)C1(Cl)C5(Cl)C24Cl (stereo not drawn)
active: [1] 12 µM and 29.3 µM | [13] 26.9 µM and 58.5 µM | [15] 29.3 µM | [11] 30.4 µM and 37.3 µM
13.5 µM (active) and inactive: [18]
inactive: [7] | [9]

N#CCCl
inactive: [1] | [3] | [4] | [5] | [6] | [15] | [7] | [8] | [9]
active: [12] 25.4 µM

O=C(CCCCl)c1ccc(F)cc1
not listed: [2] | [10] | [11] | [17] | [19] | [20]
inactive: all other assays above

CCCCN(CCCC)C(=S)S
inactive: [1] | [12] | [13] | [3] | [6] | [14] | [15] | [7] | [8] | [9]
